From PubChem BioAssay (Tox21)
Records with an inconclusive call do not appear. A call without a number means that no potency is given here. Active and inactive are the calls of the source. The call rests on the fitted dose curve; in most records, active means well fitted cell-killing curve with a large enough effect in the repeat runs; inconclusive means weak or mixed curves; inactive means no such curve, though single readings can be large or run the other way.

Assay: qHTS assay for identifying genotoxic compounds that show differential cytotoxicity against isogenic chicken DT40 cell lines with known DNA damage response pathways - Rad54/Ku70 mutant cell line (AID 743015); further: nearly all actives have a fitted effect of over 60% in size
Conditions: DT40 Rad54/Ku70 mutant viability, CellTiter-Glo, 40 h; series mostly up to 66.8 µM
Potency means the concentration at half of the fitted maximal effect.

Structure (SMILES)	Potency
CC(COc1ccccc1)NC(C)C(O)c1ccc(O)cc1 (configuration not stated)	inactive
CC1=C(C)C(=O)C(C(CCCCCC(=O)O)c2ccccc2)=C(C)C1=O (configuration not stated)	inactive
C[Si](C)(C)O[Si](C)(C)O[Si](C)(C)C	inactive
O=C(O)CNc1ccccc1	inactive
CCCCCCCCCCCC(=O)OCC	inactive
Clc1nc2ccccc2nc1Cl	inactive
O=[N+]([O-])c1ccc(Cl)cc1Cl	inactive
CC(C(=O)O)c1ccc(/C=C2\CCCCC2=O)cc1 (configuration not stated)	inactive
CCCC1CCCC(=O)O1 (configuration not stated)	inactive
CC(O)C(C)O (configuration not stated)	inactive
COc1ccc(/C=C/c2cc(OC)cc(=O)o2)cc1	inactive
O=C(O)c1cc(C(=O)O)cc([N+](=O)[O-])c1	inactive
O=C(NC1CCN(CCc2c[nH]c3ccccc23)CC1)c1ccccc1	29.8 µM (active)
CC(=O)c1ccc(Cl)c(Cl)c1Cl	inactive
OCCCO	inactive
Cc1ccc2c(Cl)cc(Cl)c(O)c2n1	1.88 µM (active)
COc1ccc(/C=C/S(=O)(=O)NC(=O)c2ccc(C)cc2Cl)cc1	inactive
OCCc1ccncc1	inactive
CCOc1ccc(NC(C)=O)cc1N	inactive

Structure (SMILES)	Potency
C=CC(=O)OCCCCCCCCCC	inactive
CC(CCl)OC(C)CCl (configuration not stated)	inactive
Nc1ccc(-c2ccc(F)cc2)cc1	68.6 µM (active)
CC(C)(C)c1ccc(CCC=O)cc1	inactive
CCC[Si](OC)(OC)OC	inactive
Nc1cccc2c(=O)[nH][nH]c(=O)c12	inactive
C/C(=C\C(C)CC(C)CC(C)C)C1CC(=O)OC1=O (configuration not stated)	inactive
CCCCCCCCCCCCCCCCN	inactive
O=C(O)c1ccc2cc(O)ccc2c1	inactive
Cc1ccccc1CCO	inactive
CC(=O)Oc1cccc2c1C(=O)c1c(OC(C)=O)cc(C(=O)O)cc1C2=O	inactive
O=C1OC(=O)C2CC=CCC12 (configuration not stated)	inactive
C[C@H]1C[C@H]2[C@@H]3CCC4=CC(=O)C=C[C@]4(C)[C@@]3(F)[C@@H](O)C[C@]2(C)[C@@]1(O)C(=O)COP(=O)(O)O	inactive
CC(=O)Nc1cccc(N)c1	inactive
COc1ccc(CN(CCN(C)C)c2ncccn2)cc1	inactive
Nc1ccc(C(=O)Oc2ccccc2)c(O)c1	29.8 µM (active)
FC1(F)C(F)(F)C(F)(F)C2(F)C(F)(C1(F)F)C(F)(F)C(F)(F)C1(F)C(F)(F)C(F)(F)C(F)(F)C(F)(F)C12F (configuration not stated)	inactive
CCCCCC1CCC(=O)O1 (configuration not stated)	inactive
